# Measurements: PubChem BioAssay (NCI)
# About 83,000 compounds went through this panel and 20% of them were active in at least one assay; those are over-represented in the sample as a whole.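 Compound tested at a single concentration for 48 hours in 96-well plates; a percent growth value below 10 was scored as active.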 A number with no mark means an inactive call. Activity calls are given as the source filed them.
# How the values were obtained:
# Assay in all cases: NCI-60 one-dose screen, 48 h (100 = growth as untreated, 0 = no growth, -100 = all killed)
# Conditions in all cases: 10 µM unless noted
# T-47D breast = test system: T-47D breast
# BT-549 breast = test system: BT-549 breast
# MDA-MB-435 melanoma = test system: MDA-MB-435 melanoma
# SW-620 colon = test system: SW-620 colon
# MCF7 breast = test system: MCF7 breast
# HCT-116 colon = test system: HCT-116 colon
# HCC-2998 colon = test system: HCC-2998 colon
# KM12 colon = test system: KM12 colon
SMILES,growth (T-47D breast),growth (BT-549 breast),growth (MDA-MB-435 melanoma),growth (SW-620 colon),growth (MCF7 breast),growth (HCT-116 colon),growth (HCC-2998 colon),growth (KM12 colon)
CN1CCN(Cc2ccc(NC(=O)c3ccc(C(C)(C)C)c(C#Cc4cnc5cccnn45)c3)cc2C(F)(F)F)CC1,26.6%,88.5%,-88.5% (active),-61.9% (active),-74.3% (active),-70.8% (active),-81.6% (active),-80.8% (active)
Cc1cc(O)c(C2=NN(c3ccc(S(N)(=O)=O)cc3)C(/C=C/c3ccccc3)C2)cc1Cl (stereo unspecified),25.7%,52.4%,47.4%,51.9%,33.8%,10.6%,50.5%,57.6%
Nc1nc(Cl)cc(=O)n1Cc1ccccc1,83.4%,102%,92.6%,105%,98.1%,95.2%,89.4%,101%
CCc1ccc2nc(NC(=O)Cc3csc(NC(=O)c4ccco4)n3)sc2c1,55.1%,57.4%,90.6%,101%,18.3%,78%,101%,78.6%
COc1cc(C2CC(c3cccc(Br)c3)=NN2C(C)=O)cc(OC)c1OC (stereo unspecified),69.7%,-8.75% (active),-51.2% (active),24.8%,22.8%,17.2%,-31% (active),16.9%
Cc1ccc(-c2nc(SCC(=O)Nc3nc(-c4ccc(Cl)cc4)cs3)[nH]c(=O)c2C#N)cc1,87.2%,83.6%,107%,107%,97.7%,91.6%,109%,96.1%
NS(=O)(=O)c1ccc(-n2nc(-c3ccc(Cl)cc3)c3ccccc3c2=O)cc1,76.8%,157%,112%,105%,88.6%,88.2%,107%,97.1%
Oc1ccc(-c2nc3ccc4[nH]ncc4c3c3c2CCCC3)c2cccnc12,15.1%,-12.9% (active),-7.42% (active),7.64% (active),2.05% (active),2.74% (active),5.08% (active),2.51% (active)
Cc1nc2ccccc2n1-c1ncnc2c1CC(C)c1ccccc1N2C (stereo unspecified),72.1%,92.3%,8.87% (active),68%,61.8%,96.2%,90%,73.6%
Cc1ccc(C(=O)NN2C(=O)CSC2c2cccc([N+](=O)[O-])c2)cn1 (stereo unspecified),96.1%,104%,97%,98.3%,112%,99.6%,84%,106%
COc1ccc(C2C(N)=NNC2c2cccc(O)c2)cc1 (stereo unspecified),101%,87.5%,100%,109%,96.6%,104%,122%,92.8%
CNc1nc2c(s1)C(c1cccc(F)c1)CC(=O)N2 (stereo unspecified),94.8%,94.5%,99.9%,102%,95.2%,99.8%,104%,101%
COc1cc2cc(Oc3ccc(NC(=O)Nc4ccc(Cl)c(Cl)c4)cc3)c(C)nc2cc1OCCN1CCOCC1,75.1%,72.5%,91.8%,104%,60.1%,86.1%,116%,91.7%
COc1cc(-c2nc3sccn3c2-c2ccnc(NCCCNS(=O)(=O)c3ccc(F)cc3)n2)ccc1F,15.5%,42.8%,65.8%,106%,76.1%,58.1%,95.5%,74.2%
CNCCCNc1nc2ccccc2c2c(=O)c3cc(F)ccc3sc12,22.4%,86.7%,-85.3% (active),-71.4% (active),-44.8% (active),-67% (active),-88.3% (active),-44.4% (active)
O=C(CCOCCNC(=O)COc1ccc2c(c1)OCC(c1ccc(F)cc1)C2=O)NCCCC(O)(P(=O)(O)O)P(=O)(O)O (stereo unspecified),101%,105%,102%,101%,89%,101%,98%,100%

SMILES,growth (T-47D breast),growth (BT-549 breast),growth (MDA-MB-435 melanoma),growth (SW-620 colon),growth (MCF7 breast),growth (HCT-116 colon),growth (HCC-2998 colon),growth (KM12 colon)
CN(C)c1ccc(/C=N\Nc2cc(=O)[nH]c3ccc(Cl)cc23)cc1,81.7%,85.5%,105%,86%,81%,88.4%,104%,104%
COc1nc2ccc(C)cc2cc1-c1nc2c(cnn2-c2ccc(Br)cc2)c(=O)[nH]1,58.3%,91.2%,-27.1% (active),28.6%,21.8%,13.7%,88.4%,25%
CNc1ccc(Nc2cccc(C)c2)c2c1C(=O)c1ccccc1C2=O,40.9%,110%,135%,85.4%,10.2%,92.4%,88.5%,48.4%
CCOc1ccc2nc(SCc3nc4n(n3)S(=O)(=O)c3ccccc3N4C)sc2c1,45.2%,-10.6% (active),60.8%,14%,47.3%,19.1%,28.5%,7.52% (active)
CCOC(=O)Nc1ccc(C(=O)/C=C/c2ccccc2)cc1,84.3%,95.1%,44.6%,73.9%,0.358% (active),6.33% (active),34.4%,8.51% (active)
COC(=O)CCC/C=C\C[C@H]1C=CC(=O)/C1=C/C[C@@H](O)CCc1cccc(C(F)(F)F)c1,9.77% (active),-11.4% (active),-82.2% (active),-40% (active),6.5% (active),-89% (active),-89.6% (active),-51.9% (active)
O=C(N/N=C/c1c(Cl)cccc1Cl)c1ccc(C(F)(F)F)nc1Nc1cccc(C(F)(F)F)c1,-9.07% (active),-5.79% (active),24.2%,7.71% (active),1.97% (active),-19.6% (active),-29.2% (active),8.17% (active)
O=C(Nn1c(NCC(=O)N2c3ccccc3Sc3ccccc32)nnc1-c1ccc(O)cc1)c1ccccc1,98.9%,98.4%,102%,105%,108%,91.7%,91.9%,104%
O=C(/C=C/c1sc(Cl)nc1Cl)c1ccc(F)cc1,83.7%,103%,101%,24.7%,14.4%,39.4%,30.4%,60.8%
COc1ccc(/C=C/c2c(C(=O)/C=C/c3ccc(C(F)(F)F)cc3)c(C)nc3ccccc23)cc1,-13.3% (active),-14.2% (active),-56.5% (active),-42.3% (active),1.41% (active),-67.8% (active),-77% (active),-67.6% (active)
c1cc2nc(-c3cn[nH]c3)c3c(c2cc1-c1cn[nH]c1)C1CCC3C1 (stereo unspecified),37.6%,62%,75.3%,77.5%,49.2%,61.5%,84.5%,37.8%
NCCCNc1nc2ccccc2c2c(=O)c3cc(F)cc(F)c3sc12,92.7%,93.4%,-91.2% (active),-75.6% (active),75.5%,53.2%,75.3%,79.1%
COc1nc2ccccc2cc1-c1nc2c(cnn2-c2ccccc2)c(=O)[nH]1,50.1%,38.5%,-20.9% (active),20.8%,20.9%,42.1%,73.3%,29%
COc1ccc(/C=C/c2c(C(=O)/C=C/c3ccc(Cl)cc3)c(C)nc3ccccc23)cc1,23.2%,54.5%,2.02% (active),-17% (active),26.2%,-64.6% (active),-48.6% (active),30.2%
COc1ccc2nc(NCCCNCCO)c3sc4ccc(F)cc4c(=O)c3c2c1,72.2%,91.6%,-69% (active),-66.4% (active),17.8%,-67.2% (active),-82.9% (active),-58.7% (active)
Cn1cc(-c2cc3ncnc(Nc4ccc(CC(=O)Nc5cc(C(C)(C)C)nn5C)cc4)c3s2)cn1,12.1%,45.7%,58.4%,63%,54.8%,39.2%,80.8%,16.7%
